From PubChem BioAssay (NCATS) come the findings set out here.

Active and inactive are the calls of the source. Calls follow the shape of the full dose curve.

Tumor susceptibility gene 101 protein (Homo sapiens), sequence (Q99816 whole entry, looked up): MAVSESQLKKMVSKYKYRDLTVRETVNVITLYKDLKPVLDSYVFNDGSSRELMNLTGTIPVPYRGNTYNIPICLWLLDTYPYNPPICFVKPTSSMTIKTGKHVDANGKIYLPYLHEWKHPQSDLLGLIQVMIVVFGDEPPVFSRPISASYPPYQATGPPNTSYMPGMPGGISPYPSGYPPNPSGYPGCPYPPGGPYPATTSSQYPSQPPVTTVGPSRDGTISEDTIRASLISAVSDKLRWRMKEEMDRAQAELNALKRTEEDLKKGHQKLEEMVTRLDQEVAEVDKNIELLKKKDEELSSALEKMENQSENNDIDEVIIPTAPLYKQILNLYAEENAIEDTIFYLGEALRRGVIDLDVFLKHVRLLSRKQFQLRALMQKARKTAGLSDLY

The assay has as its target Tumor susceptibility gene 101 protein (Homo sapiens) (UniProt Q99816). In words: qHTS Validation Assay for Iinhibitors of HIV-1 Budding by Blocking the Interaction of PTAP/TSG101 (AID 485342). Particulars: TSG101-PTAP binding, fluorescence polarization, 4-point titration; series mostly up to 115 µM. From the text:
NIH Molecular Libraries Probe Production Network [MLPCN]
NIH Chemical Genomics Center [NCGC]
PI Name: Dr. Eric Freed, NCI
Stages of the HIV-1 replication cycle, specifically virus assembly and release, provide underexploited targets for the development of novel antiviral inhibitors. The late stages of HIV-1 replication are mediated by the Gag precursor protein, Pr55Gag. Expression of Pr55Gag is both necessary and sufficient for the production of virus-like particles from Gag-expressing cells. The Gag protein hijacks key host proteins involved in endocytic machinery of the host cell to promote endosomal processing and viral budding. The budding process requires a direct interaction between a […] (PTAP) motif in the p6 domain of Gag and the cellular endosomal sorting protein known as Tsg101. In this way, the Gag PTAP motif promotes the host cells to recruit viral particles to the plasma membrane where the new viral particles are released, effectively turning the host cells into viral factories. A fluorescence anisotropy assay has been developed to quantitatively measure the PTAP-Tsg101 interaction which can be used to screen for inhibitors of this interaction.
NCGC Assay Protocol Summary:
Two uL of the Tsg101 binding domain in buffer (10 mM HEPES pH 7.5; 0.15 M NaCl, 0.01% Tween 20; 3 mM EDTA;0.1 mM TCEP) was dispensed into Greiner black MB 1536-well plates (final concentration 10 uM). Then, 23 nL of compounds or DMSO were delivered to each well using a pin tool. Finally, 2 uL of a FITC-labeled peptide containing the PTAP motif (1) in the same buffer was dispensed (50 nM final concentration) and the binding was allowed to proceed for 20 min. at r.t. Fluorescent polarization was determined using FITC excitation and polarized emission filters on a Perkin Elmer Viewlux.
Keywords: Tsg101, PTAP, Gag, HIV, fluorescent polarization, MLSMR, MLPCN, NIH Roadmap, qHTS, NCGC
For `C[C@@H]1O[C@@H](O[C@H]2C[C@@H](O)[C@]3(CO)[C@H]4[C@H](O)C[C@]5(C)[C@@H](C6=CC(=O)OC6)CC[C@]5(O)[C@@H]4CC[C@]3(O)C2)[C@H](O)[C@H](O)[C@H]1O`, the compound was called inactive. For `CCCN1CCC[C@@H]2Cc3nc(N)ncc3C[C@H]21`, the result was inactive. In the case of `CCC1(C2=NCCN2)Cc2ccccc2O1` (centres undefined), the outcome was inactive. Next, `CC(C)=CCOc1c2occc2cc2ccc(=O)oc12`: “inactive”; `CCCC(C)(COC(N)=O)COC(=O)NC(C)C` (centres undefined): “inactive”; `CN1C[C@H](CNC(=O)OCc2ccccc2)C[C@@H]2c3cccc4c3c(cn4C)C[C@H]21`: “inactive”. Next, `O=c1[nH]c2ccccc2n1CCCN1CCC(n2c(=O)[nH]c3cc(Cl)ccc32)CC1`: “inactive”; `Cc1cccc(C)c1NC1=NCCCS1`: “inactive”; `COC[C@H]1OC(=O)c2coc3c2[C@@]1(C)C1=C(C3=O)C2CCC(=O)[C@@]2(C)C[C@H]1OC(C)=O` (some centres undefined): “inactive”. Next, `O=C1NCN(c2ccccc2)C12CCN(CC1COc3ccccc3O1)CC2` (centres undefined): “inactive”; `CCCN1CCC[C@@H]2Cc3[nH]ncc3C[C@H]21`: “inactive”; `c1ccc2c(c1)OCC(C1=NCCN1)O2` (centres undefined): “inactive”. With `Cc1cccc(C)c1NC(=O)CN1CCCC1=O`, the result was inactive. Next, `NCC(O)c1ccc(O)cc1` (centres undefined): “inactive”; `Fc1ccc(C(OCCN2CCN(CCCc3ccccc3)CC2)c2ccc(F)cc2)cc1`: “inactive”; `NN=C(N)N`: “inactive”. Turning to `CC(CCc1ccccc1)NC(C)C(O)c1ccc(O)cc1` (centres undefined), the result was inactive.

On to `O=c1[nH]c2ccccc2n1C1CCN(CCCC(c2ccc(F)cc2)c2ccc(F)cc2)CC1`, for which the outcome was inactive. As to `CC[C@@H](CO)NC(=O)[C@@H]1C=C2c3cccc4c3c(cn4C)C[C@H]2N(C)C1`, the result was inactive.

On to `CC(=O)[C@H]1CC[C@H]2[C@@H]3CC[C@H]4C[C@H](O)CC[C@]4(C)[C@H]3C(=O)C[C@]12C`, for which the result was inactive. Next, `c1ccc(C2CC2)c(OCC2=NCCN2)c1`: “inactive”. For `NCC(CC(=O)O)c1ccc(Cl)cc1` (centres undefined), the outcome was inactive.

With `Nc1ccncc1`, the compound was called inactive.

As for `Cc1ccc(S(=O)(=O)N[C@@H](CCCCN)C(=O)CCl)cc1`, the outcome was inactive. Take `CC[C@@H](CO)NC(=O)[C@@H]1C=C2c3cccc4[nH]cc(c34)C[C@H]2N(C)C1`: the call was inactive. Next, `C=C(C)[C@H]1Cc2c(ccc3c2O[C@@H]2COc4cc(OC)c(OC)cc4[C@@H]2C3=O)O1`: “inactive”; `CNCC(O)c1ccc(O)cc1` (centres undefined): “inactive”; `N#CC(C#N)=Cc1ccc(O)c(O)c1`: “inactive”.

As to `Cc1ncc(CNC(=O)N(CCCl)N=O)c(N)n1`, the compound was classed as inactive.

For the compound `COc1ccc(C(CN(C)C)C2(O)CCCCC2)cc1` (centres undefined), the outcome was inactive. Take `CC(O)(CS(=O)(=O)c1ccc(F)cc1)C(=O)Nc1ccc(C#N)c(C(F)(F)F)c1` (centres undefined): the call was inactive. As to `NCC1(CC(=O)O)CCCCC1`, the compound was classed as inactive. Turning to `COc1ccccc1N1CCNCC1`, the call was inactive.

With `CC(=O)[C@H]1CC[C@H]2[C@@H]3CC[C@H]4C[C@](C)(O)CC[C@]4(C)[C@H]3CC[C@]12C`, the call was inactive.
